# Laboratory results published in PubChem BioAssay (NCATS).
# Several values for one entry are separate records, joined by “and”; a condition that tells them apart may be missing. Identical values can stand only once. Records with an inconclusive call do not appear. A call without a number means that no potency is given here. Activity calls are given as the source filed them. Unless noted, calls come from the whole dose curve; as a rule, active = well fitted curve in the direction sought with a large enough effect; inconclusive = small, poorly fitted or top-dose-only effect, or another doubt; inactive = no such curve, though single readings can be large; an effect the other way counts as inactive or inconclusive.
# Key:
# [1] = molecular target: Peroxisome proliferator-activated receptor delta (Homo sapiens) (UniProt Q03181); experiment: qHTS assay for small molecule antagonists of peroxisome proliferator-activated receptor delta signaling (AID 588535; active = well fitted inhibition curve with a large enough effect in the signal ratio, with a control signal flat, not every such curve was filed as active; the % refers to the signal ratio)
# Procedure, shortened: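 Titrations were run on PPAR-delta-UAS-bla HEK293T cells in charcoal/dextran-stripped serum, incubated 18 h at 37 C. CCF4 fluorescence (460/530 nm) after 2 h RT; Hill equation yields IC50 and maximal response.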
# [2] = molecular target: Vitamin D3 receptor (Homo sapiens) (UniProt P11473); experiment: qHTS assay for small molecule antagonists of vitamin D receptor signaling (AID 588541; calls by dose curve;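 note: receptor activated by calcitriol during compound treatment; series mostly up to about 77 µM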)
# Procedure, shortened: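 Antagonist-mode beta-lactamase reporter assay: HEK293T VDR-UAS-bla cells were exposed to titrated compound alongside 1-alpha,25-dihydroxyvitamin D3 at 3 nM final for 16 h. Values were normalized to the 50 nM agonist control and DMSO basal, with IC50 and efficacy from Hill equation fits.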
# [3] = molecular target: Vitamin D3 receptor (Homo sapiens) (UniProt P11473); experiment: qHTS assay for small molecule agonists of vitamin D receptor signaling (AID 588543; calls by dose curve)
# Procedure, shortened: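 qHTS in agonist mode: compound titrations stimulate a VDR-driven β-lactamase reporter in HEK293T cells over 16 h at 37 °C. Response normalized to 50 nM 1α,25-dihydroxyvitamin D3 = 100%, DMSO = 0%; Hill fitting gives EC50 and maximal response.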
# [4] = qHTS assay for small molecule agonists of retinoid X receptor alpha signaling (AID 588544; calls by dose curve); settings: HEK293T RXRa-UAS-bla, beta-lactamase reporter, 18 h; 530 nm emission
# [5] = molecular target: Retinoic acid receptor RXR-alpha (Homo sapiens) (UniProt P19793); experiment: as above
# [6] = molecular target: Voltage-gated inwardly rectifying potassium channel KCNH2 (Homo sapiens) (UniProt Q12809); experiment: qHTS Assay for Small Molecule Inhibitors of the Human hERG Channel Activity (AID 588834);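 note: U2OS cells transduced with hERG by BacMam; top concentration of the series differs between compounds; lower thallium flux fluorescence means stronger hERG block; nearly all actives have a fitted effect of over 50% in size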
# Procedure, shortened: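 Cells were infected with hERG-BacMam virus for 4 hrs at room temperature, grown overnight, then seeded at 2000/well. After dye loading and roughly 10 min compound treatment, thallium influx was triggered and fluorescence recorded.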
# [7] = molecular target: Luciferin 4-monooxygenase (Photinus pyralis) (UniProt P08659); experiment: Biochemical firefly luciferase enzyme assay for NPC (AID 624030);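 note: purified P. pyralis luciferase at 10 nM with luciferin and ATP substrate; series mostly up to about 59 µM; nearly all actives have a fitted effect of over 70% in size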
# Procedure, shortened: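 Direct inhibition of firefly luciferase enzyme (10 nM final, 50 mM Tris Acetate) assessed by luminescence within 5 minutes. Percent activity scaled between DMSO and PTC124 positive control, with concentration-effect curves classified by fit quality and response.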
# [8] = S16 Schwann cell viability assay (CellTiter-Glo assay) (AID 624031);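 note: cellular ATP luminescence as a viability measure; series mostly up to about 58 µM; nearly all actives have a fitted effect of over 70% in size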
# Procedure, shortened: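 CellTiter-Glo ATP luminescence counter-screen in untransfected S16 rat Schwann cells, 24h compound exposure at 37 degree Celsius after overnight seeding (500-750 cells/well); response scaled between cell-free wells and DMSO (0% activity), curves classed by r2 and magnitude.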
# [9] = S16 Schwann cell PMP22 intronic element firefly luciferase assay (AID 624032); note: series mostly up to about 58 µM; nearly all actives have a fitted effect of over 30% in size
# Procedure, shortened: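 Luciferase reporter of PMP22 intronic-element expression in stably transfected S16 rat Schwann cells, read by ONE-Glo luminescence after 24 h compound exposure at 37 C. Activity scaled between DMSO (0%) and positive-control PTC124; concentration-effect curves quality-classified.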
# [10] = S16 Schwann cell PMP22 intronic element beta-lactamase assay (AID 624044; calls by dose curve; note: nearly all actives have a fitted effect of over 15% in size)
# Procedure, shortened: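 Beta-lactamase reporter under a PMP22 intronic regulatory element in stable S16 rat Schwann cells; 24 h compound exposure. 460 nm blue signal normalized between DMSO (0%) and potassium clavulanate, with 535 nm FRET tracking viability; curves classed by r2 and response.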
# [11] = molecular target: Peroxisome proliferator-activated receptor gamma (Homo sapiens) (UniProt P37231); experiment: qHTS assay for small molecule agonists of peroxisome proliferator-activated receptor gamma signaling (AID 588536; active = well fitted curve in the direction sought with a large enough effect in the signal ratio, with a control signal flat, not every such curve was filed as active; the % refers to the signal ratio)
# Procedure, shortened: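 Beta-lactamase reporter read-out: CCF4 fluorescence (ex 405, em 460/530 nm) after 2 h at RT. HEK293 GeneBLAzer cells were treated for 16 h at 37 C. Hill fits gave EC50 and efficacy versus 2 uM rosiglitazone (100%) and DMSO (0%).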
# [12] = molecular target: Peroxisome proliferator-activated receptor gamma (Homo sapiens) (UniProt P37231); experiment: qHTS assay for small molecule antagonists of peroxisome proliferator-activated receptor gamma signaling (AID 588537; active = well fitted inhibition curve with a large enough effect in the signal ratio, with a control signal flat, not every such curve was filed as active; the % refers to the signal ratio; note: potency is the fitted concentration of half-maximal effect)
# Procedure, shortened: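 Antagonist-mode β-lactamase reporter screen run as a titration series. HEK293 PPARγ-UAS-bla cells are stimulated with rosiglitazone (50 nM final) for 16 h, then CCF4 is read at 460/530 nm. Data are scaled between DMSO and rosiglitazone and fitted to the Hill equation.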
# [13] = molecular target: Thyroid hormone receptor beta (Homo sapiens) (UniProt P10828); experiment: qHTS assay for small molecule agonists of thyroid hormone receptor beta signaling (AID 588545; calls by dose curve)
# Procedure, shortened: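 Beta-lactamase reporter activity under TR response element control is measured in HEK 293 cells after 18 hrs compound exposure. Signal is ratiometric CCF4 fluorescence, 460/530 nm.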
# [14] = qHTS assay for small molecule antagonists of retinoid X receptor alpha signaling (AID 588546; active = well fitted inhibition curve with a large enough effect in the signal ratio, with a control signal flat, not every such curve was filed as active; the % refers to the signal ratio; note: potency is the fitted concentration of half-maximal effect;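 for max response: cells stimulated with 9-cis-retinoic acid as agonist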); settings: HEK293T RXRa-UAS-bla, beta-lactamase ratio, antagonist mode; measured here: W530 green channel, cytotoxicity proxy
# Procedure, shortened: (§1)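 Beta-lactamase reporter inhibition, read as CCF4 fluorescence ratio (ex 405, em 460/530 nm) after 2 h at RT. HEK293T UAS-bla cells, 2500/well, were stimulated with 9-cis-RA at 500 or 100 nM final alongside test compound for 18 h at 37 C.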
# [15] = molecular target: Retinoic acid receptor RXR-alpha (Homo sapiens) (UniProt P19793); experiment: as above; settings: HEK293T RXRa-UAS-bla, beta-lactamase ratio, antagonist mode
# Procedure, shortened: as §1
# [16] = molecular target: Glutaminase kidney isoform, mitochondrial (Homo sapiens) (UniProt O94925); experiment: qHTS for Inhibitors of Glutaminase (GLS): LOPAC Validation (AID 624146); note: nearly all actives have a fitted effect of over 60% in size; note: potency is the fitted concentration of half-maximal effect
# Procedure, shortened: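 Glutamate formation by hKGA was monitored fluorometrically using coupled glutamate oxidase, HRP and Amplex Red. Substrate was added as 1 mM L-glutamine solution; incubation was 30 min at RT after an initial read.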
# [17] = qHTS of Trypanosoma Brucei Inhibitors: LOPAC Validation (AID 624147)
# Procedure, shortened: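 T. brucei PYK with substrate was exposed to pin-transferred compounds across a concentration series, then started with 130 uM ADP (final). After 45 min at room temperature, Kinase-Glo Plus luminescence was read, normalized and curve-fitted.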
# [18] = molecular target: Glucagon-like peptide 1 receptor (Homo sapiens) (UniProt P43220); experiment: qHTS of GLP-1 Receptor Agonists: LOPAC Validation (AID 624148);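 note: luminescence from a luciferase reporter switched on by cAMP; higher luminescence signal means agonism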
# Procedure, shortened: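 Agonism scored as increased luciferase luminescence driven by cAMP in HEK293 clones carrying GLP-1R. Cells settled 12 hours, received compound for 4-6 hr at 37 deg C, 5% CO2, and were read after 12 min detection reagent at RT.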
# [19] = qHTS of Nrf2 Activators: LOPAC Validation (AID 624149)
# Procedure, shortened: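 Luciferase signal from ARE activation, read with Steady-Glo after 30 min at room temperature. Compounds were pin-transferred onto AREc32_Fluc cells (1000/well, OPTI-MEM/5% FBS, seeded overnight) and left 24 hr at 37 deg C.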
# [20] = qHTS for Inhibitors of the vitamin D receptor (VDR): Hit Validation using a Texas Red Assay (AID 602201)
# Procedure, shortened: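 After a 2-hour room-temperature incubation, polarization of Texas-Red emission was read (Ex 595 nm/Em 615 nm). Final mix contained 7 nM Texas Red, 1.5 uM VDR-LBD and LG19078.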
# Chain of Vitamin D3 receptor (Homo sapiens) (P11473 whole entry, looked up): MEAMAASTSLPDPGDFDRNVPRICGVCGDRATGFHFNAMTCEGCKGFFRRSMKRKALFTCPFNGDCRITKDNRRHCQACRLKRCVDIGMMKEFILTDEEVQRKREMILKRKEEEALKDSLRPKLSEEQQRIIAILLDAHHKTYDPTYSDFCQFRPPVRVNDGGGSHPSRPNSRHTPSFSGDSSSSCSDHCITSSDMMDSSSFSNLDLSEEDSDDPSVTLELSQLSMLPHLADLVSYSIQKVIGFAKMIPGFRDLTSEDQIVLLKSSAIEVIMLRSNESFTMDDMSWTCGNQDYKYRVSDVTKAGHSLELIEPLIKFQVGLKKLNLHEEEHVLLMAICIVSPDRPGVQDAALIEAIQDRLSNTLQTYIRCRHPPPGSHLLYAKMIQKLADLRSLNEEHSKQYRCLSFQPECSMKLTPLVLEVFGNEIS
# Chain of Glucagon-like peptide 1 receptor (Homo sapiens) (P43220 whole entry, looked up): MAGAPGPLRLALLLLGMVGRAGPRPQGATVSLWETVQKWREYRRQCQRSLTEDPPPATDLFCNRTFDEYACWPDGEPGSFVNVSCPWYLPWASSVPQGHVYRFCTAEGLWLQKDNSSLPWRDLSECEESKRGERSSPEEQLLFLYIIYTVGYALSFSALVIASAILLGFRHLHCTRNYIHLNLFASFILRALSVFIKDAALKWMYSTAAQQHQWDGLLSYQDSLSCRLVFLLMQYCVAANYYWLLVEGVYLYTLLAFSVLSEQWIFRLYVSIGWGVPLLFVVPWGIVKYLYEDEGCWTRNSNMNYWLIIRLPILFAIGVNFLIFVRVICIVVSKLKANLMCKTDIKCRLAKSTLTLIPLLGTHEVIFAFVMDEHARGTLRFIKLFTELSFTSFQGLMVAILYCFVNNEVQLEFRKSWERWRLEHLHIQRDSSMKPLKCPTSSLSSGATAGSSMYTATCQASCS
# Chain of Peroxisome proliferator-activated receptor delta (Homo sapiens) (Q03181 whole entry, looked up): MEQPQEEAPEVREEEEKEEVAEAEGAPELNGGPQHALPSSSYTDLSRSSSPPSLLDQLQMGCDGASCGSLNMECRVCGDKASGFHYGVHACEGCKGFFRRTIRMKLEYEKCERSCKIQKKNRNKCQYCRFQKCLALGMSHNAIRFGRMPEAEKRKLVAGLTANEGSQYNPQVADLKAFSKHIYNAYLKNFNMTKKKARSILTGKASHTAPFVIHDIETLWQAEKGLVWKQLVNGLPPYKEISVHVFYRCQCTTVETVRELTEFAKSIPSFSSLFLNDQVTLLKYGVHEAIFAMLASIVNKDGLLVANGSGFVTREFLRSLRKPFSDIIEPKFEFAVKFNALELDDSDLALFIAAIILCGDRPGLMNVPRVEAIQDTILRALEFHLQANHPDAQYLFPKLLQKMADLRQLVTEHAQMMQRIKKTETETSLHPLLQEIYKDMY
# Chain of Luciferin 4-monooxygenase (Photinus pyralis) (P08659 whole entry, looked up): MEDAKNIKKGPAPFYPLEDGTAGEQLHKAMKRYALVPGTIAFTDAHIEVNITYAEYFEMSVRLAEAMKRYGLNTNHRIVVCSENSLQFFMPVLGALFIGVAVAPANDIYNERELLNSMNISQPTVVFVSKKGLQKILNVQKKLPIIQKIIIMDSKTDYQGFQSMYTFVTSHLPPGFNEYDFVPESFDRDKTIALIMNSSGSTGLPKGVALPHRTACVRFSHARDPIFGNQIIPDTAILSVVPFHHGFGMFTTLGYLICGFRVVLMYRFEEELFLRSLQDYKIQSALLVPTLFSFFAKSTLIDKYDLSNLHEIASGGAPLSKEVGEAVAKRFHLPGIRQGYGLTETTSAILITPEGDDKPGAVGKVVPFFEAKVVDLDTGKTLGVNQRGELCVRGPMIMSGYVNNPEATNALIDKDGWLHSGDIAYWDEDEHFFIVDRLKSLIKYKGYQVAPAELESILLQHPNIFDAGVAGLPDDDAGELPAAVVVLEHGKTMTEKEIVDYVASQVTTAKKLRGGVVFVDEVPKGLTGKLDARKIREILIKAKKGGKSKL
# Chain of Glutaminase kidney isoform, mitochondrial (Homo sapiens) (O94925 whole entry, looked up, canonical isoform): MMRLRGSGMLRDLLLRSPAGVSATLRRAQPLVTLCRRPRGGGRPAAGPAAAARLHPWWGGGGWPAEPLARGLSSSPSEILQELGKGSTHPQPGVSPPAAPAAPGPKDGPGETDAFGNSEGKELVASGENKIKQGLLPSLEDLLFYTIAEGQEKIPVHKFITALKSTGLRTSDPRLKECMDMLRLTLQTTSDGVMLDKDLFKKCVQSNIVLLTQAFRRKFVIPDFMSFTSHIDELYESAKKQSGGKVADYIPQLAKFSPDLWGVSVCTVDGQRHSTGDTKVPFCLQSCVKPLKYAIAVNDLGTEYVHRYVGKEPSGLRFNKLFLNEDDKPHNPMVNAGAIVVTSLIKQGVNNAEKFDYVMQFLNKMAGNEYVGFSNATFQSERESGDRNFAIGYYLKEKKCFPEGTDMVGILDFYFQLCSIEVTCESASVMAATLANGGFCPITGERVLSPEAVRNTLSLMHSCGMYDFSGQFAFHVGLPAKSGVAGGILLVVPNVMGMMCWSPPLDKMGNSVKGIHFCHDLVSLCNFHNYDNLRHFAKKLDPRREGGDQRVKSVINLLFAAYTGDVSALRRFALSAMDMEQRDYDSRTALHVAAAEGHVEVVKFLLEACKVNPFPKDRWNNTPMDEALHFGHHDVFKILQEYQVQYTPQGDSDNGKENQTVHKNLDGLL
# Chain of Thyroid hormone receptor beta (Homo sapiens) (P10828 whole entry, looked up): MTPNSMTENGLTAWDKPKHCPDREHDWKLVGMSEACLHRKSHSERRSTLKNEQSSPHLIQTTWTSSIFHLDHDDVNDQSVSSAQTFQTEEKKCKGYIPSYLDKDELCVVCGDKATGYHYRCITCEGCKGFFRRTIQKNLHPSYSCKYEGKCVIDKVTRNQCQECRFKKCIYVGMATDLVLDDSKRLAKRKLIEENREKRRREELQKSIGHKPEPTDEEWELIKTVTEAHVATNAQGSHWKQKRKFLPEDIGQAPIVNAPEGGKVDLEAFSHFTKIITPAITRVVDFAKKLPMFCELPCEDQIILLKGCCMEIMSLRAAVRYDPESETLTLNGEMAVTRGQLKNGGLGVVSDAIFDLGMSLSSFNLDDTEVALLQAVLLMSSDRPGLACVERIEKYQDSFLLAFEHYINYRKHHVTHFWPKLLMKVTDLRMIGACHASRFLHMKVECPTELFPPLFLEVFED
# Chain of Retinoic acid receptor RXR-alpha (Homo sapiens) (P19793 whole entry, looked up): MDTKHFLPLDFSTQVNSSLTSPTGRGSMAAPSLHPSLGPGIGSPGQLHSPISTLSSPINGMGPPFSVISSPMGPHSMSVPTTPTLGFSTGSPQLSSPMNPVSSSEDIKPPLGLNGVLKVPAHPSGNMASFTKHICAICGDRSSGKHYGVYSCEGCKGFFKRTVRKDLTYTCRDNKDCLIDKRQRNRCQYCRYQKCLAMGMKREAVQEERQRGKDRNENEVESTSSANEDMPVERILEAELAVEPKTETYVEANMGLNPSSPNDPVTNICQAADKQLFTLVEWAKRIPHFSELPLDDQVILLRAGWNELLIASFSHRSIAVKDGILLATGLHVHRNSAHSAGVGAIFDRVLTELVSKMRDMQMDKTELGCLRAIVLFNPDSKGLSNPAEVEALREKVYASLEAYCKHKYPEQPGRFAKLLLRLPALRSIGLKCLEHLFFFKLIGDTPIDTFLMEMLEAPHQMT
# Chain of Voltage-gated inwardly rectifying potassium channel KCNH2 (Homo sapiens) (Q12809 whole entry, looked up): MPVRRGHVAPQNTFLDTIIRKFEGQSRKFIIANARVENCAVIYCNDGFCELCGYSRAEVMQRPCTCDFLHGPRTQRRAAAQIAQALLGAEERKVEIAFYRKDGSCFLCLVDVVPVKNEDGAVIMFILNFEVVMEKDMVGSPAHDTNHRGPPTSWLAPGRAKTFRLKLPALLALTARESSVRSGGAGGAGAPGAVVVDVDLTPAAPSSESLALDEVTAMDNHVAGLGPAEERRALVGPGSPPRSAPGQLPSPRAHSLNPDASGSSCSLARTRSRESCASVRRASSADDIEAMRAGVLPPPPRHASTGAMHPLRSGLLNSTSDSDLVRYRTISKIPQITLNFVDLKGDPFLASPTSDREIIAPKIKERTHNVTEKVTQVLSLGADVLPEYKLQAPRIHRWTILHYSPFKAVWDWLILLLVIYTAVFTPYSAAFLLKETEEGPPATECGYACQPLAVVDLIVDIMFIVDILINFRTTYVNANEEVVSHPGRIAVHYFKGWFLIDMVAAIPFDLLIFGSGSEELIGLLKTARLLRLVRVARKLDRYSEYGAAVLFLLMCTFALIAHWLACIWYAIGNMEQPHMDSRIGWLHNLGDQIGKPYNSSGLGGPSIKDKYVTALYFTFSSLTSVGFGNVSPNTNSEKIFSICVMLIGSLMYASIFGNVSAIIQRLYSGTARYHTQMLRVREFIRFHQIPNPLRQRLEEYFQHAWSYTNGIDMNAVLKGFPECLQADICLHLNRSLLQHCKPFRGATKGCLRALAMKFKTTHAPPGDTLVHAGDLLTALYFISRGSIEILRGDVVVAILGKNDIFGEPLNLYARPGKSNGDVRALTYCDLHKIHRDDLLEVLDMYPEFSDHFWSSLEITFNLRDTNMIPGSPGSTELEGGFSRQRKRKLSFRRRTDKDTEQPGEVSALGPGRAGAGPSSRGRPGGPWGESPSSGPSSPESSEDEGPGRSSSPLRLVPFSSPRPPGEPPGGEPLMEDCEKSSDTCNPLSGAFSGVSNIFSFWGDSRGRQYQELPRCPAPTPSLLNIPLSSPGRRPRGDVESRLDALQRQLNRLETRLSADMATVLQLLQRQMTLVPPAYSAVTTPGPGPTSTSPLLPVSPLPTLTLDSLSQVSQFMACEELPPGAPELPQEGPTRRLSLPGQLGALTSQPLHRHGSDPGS
compound,measurement,setting,value
CC(C)(C)CC(C)(C)c1ccc(O)cc1,outcome,[1],inactive
same,outcome,[2],inactive
same,outcome,[3],inactive
same,max response,[4],-53.5%
same,Potency,[5],inactive
same,Potency,[6],inactive
same,Potency,[7],inactive
same,Potency,[8],inactive
same,Potency,[9],inactive
same,Potency,[10],inactive
CCCC(C)(COC(N)=O)COC(=O)NC(C)C (configuration not stated),outcome,[11],inactive
same,Potency,[12],inactive
same,outcome,[2],inactive
same,outcome,[3],inactive
same,max response,[4],-3.14% and 6.33%
same,Potency,[5],inactive
same,outcome,[13],inactive
same,max response,[14],3.28% and 3.87%
same,max response,[15],1.9% (inactive) and -6.86% (inactive)
same,Potency,[6],inactive
same,Potency,[7],inactive
same,Potency,[8],inactive
same,Potency,[9],inactive
same,Potency,[16],inactive
same,outcome,[17],inactive
same,outcome,[18],inactive
same,outcome,[19],inactive
Cc1cc(SCc2sc(-c3ccc(C(F)(F)F)c(F)c3)nc2C)ccc1OCC(=O)O,max response,[14],25.2%
same,max response,[15],-3.24% (inactive)
same,outcome,[20],inactive
CC(C)(C)NCC(O)c1cc(Cl)c(N)c(Cl)c1 (configuration not stated),Potency,[6],inactive
same,Potency,[7],inactive
same,Potency,[8],inactive
COc1ccc(Cc2nccc3cc(OC)c(OC)cc23)cc1OC,Potency,[6],inactive
N[C@@H](Cc1ccc(Oc2cc(I)c(O)c(I)c2)c(I)c1)C(=O)O,Potency,[6],inactive
CCC1C(=O)OCC1Cc1cncn1C (configuration not stated),Potency,[6],inactive
CCOP(=S)(OCC)Oc1cc(C)nc(C(C)C)n1,outcome,[1],inactive
same,outcome,[11],inactive
same,Potency,[12],inactive
same,max response,[4],-5.09% and -15.6%
same,Potency,[5],inactive
same,outcome,[13],inactive
same,max response,[14],-12.3% and -5.87%
same,max response,[15],-2.21% (inactive) and -10% (inactive)
same,Potency,[6],inactive
same,Potency,[7],inactive
same,Potency,[8],inactive
same,Potency,[9],inactive
same,Potency,[10],inactive
O=c1[nH]c2ccccc2n1C1CCN(CCCC(c2ccc(F)cc2)c2ccc(F)cc2)CC1,max response,[14],-25.7%
same,Potency,[15],17.8 µM (active)
same,Potency,[7],inactive
same,Potency,[16],inactive
same,outcome,[17],inactive
same,outcome,[18],inactive
same,outcome,[19],inactive
C=C(C)[C@H]1Cc2c(ccc3c2O[C@@H]2COc4cc(OC)c(OC)cc4[C@@H]2C3=O)O1,Potency,[12],44.7 µM (active)
same,outcome,[13],inactive
same,max response,[14],12.4%
same,Potency,[15],20 µM (active)
same,Potency,[6],inactive
same,Potency,[7],inactive
same,Potency,[8],inactive
same,Potency,[16],11.2 µM (active)
same,outcome,[17],inactive
same,outcome,[18],inactive
same,outcome,[19],inactive
O=c1oc2ccccc2c(O)c1C(CC(O)c1ccc(-c2ccc(Br)cc2)cc1)c1ccccc1 (configuration not stated),Potency,[6],inactive
C[C@]12CCC(=O)C(O)=C1CC[C@@H]1[C@@H]2CC[C@]2(C)C(=O)CC[C@@H]12,outcome,[11],inactive
same,Potency,[12],inactive
same,outcome,[2],inactive
same,outcome,[3],inactive
same,max response,[4],21.6%
same,Potency,[5],inactive
same,max response,[14],17.4%
same,max response,[15],13.8% (inactive)
same,outcome,[17],inactive
